Laboratory results published in PubChem BioAssay.
For part of these data: Results with a measured potency or affinity are listed apart. Calls of active or inactive are those of the source. Unless noted, how the calls were made is not given here.

Legend:
[1] = antimalarial activity against Dd2 strain (AID 2302;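 active means growth inhibition above 50% at the single 2 µM test dose, taken to imply half-maximal potency below 2 µM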;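 further: 0% = DMSO untreated growth and 100% = chloroquine plus artemisinin killed control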); conditions: P. falciparum Dd2 in RBCs, LDH growth readout, 72 h; at 2 µM; hits give high values
[2] = HepG2 cytotoxicity, primary screen, cytotoxicity control for P. falciparum antimalarial project, cell-based, ATP luminescence (AID 2303;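 active means inhibition above 50%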;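 further: 0% = DMSO wells and 100% = digitonin-killed cells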); conditions: HepG2 viability, 24-48 h, at 10 µM, hits give high values
[3] = molecular target: L-lactate dehydrogenase (Plasmodium falciparum (isolate CDC / Honduras)) (UniProt Q27743); test: PfLDH activity inhibition – cell lysate, 3D7 strain, counter-screen for P. falciparum growth inhibition project (AID 2304);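 further: 0% = vehicle and 100% = reference inhibitor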; conditions: P. falciparum 3D7 crude extract, LDH APAD/NBT absorbance; at 2 µM; hits give high values
L-lactate dehydrogenase (Plasmodium falciparum (isolate CDC / Honduras)), sequence (Q27743 whole entry, looked up): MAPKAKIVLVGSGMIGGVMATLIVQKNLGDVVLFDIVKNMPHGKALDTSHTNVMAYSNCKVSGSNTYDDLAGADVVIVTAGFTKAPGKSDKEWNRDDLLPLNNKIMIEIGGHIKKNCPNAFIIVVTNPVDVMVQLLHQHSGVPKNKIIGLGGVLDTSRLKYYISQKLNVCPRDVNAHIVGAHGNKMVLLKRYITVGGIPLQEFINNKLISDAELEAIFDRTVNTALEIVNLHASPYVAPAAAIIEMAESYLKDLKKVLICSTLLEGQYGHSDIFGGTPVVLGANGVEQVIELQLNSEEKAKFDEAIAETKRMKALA

[4] = inhibition of 3D7 malaria parasite growth – strain 3D7 (AID 2306);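 further: 0% = DMSO wells and 100% = chloroquine plus artemisinin control wells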; conditions: P. falciparum 3D7 erythrocytic growth, LDH absorbance, 72 h; at 2 µM; hits give high values
[5] = molecular target: Calcium-dependent protein kinase 1 (Plasmodium falciparum (isolate 3D7)) (UniProt P62344); test: PfCDPK1 kinase inhibitors, biochemical, TCAMS library (AID 1159585; cut-off not given, nearly all actives have IC50 up to about 0.98 µM;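 further: inhibitors leave more ATP so luminescence rises with inhibition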); conditions: recombinant PfCDPK1, Kinase-Glo ATP depletion luminescence
Calcium-dependent protein kinase 1 (Plasmodium falciparum (isolate 3D7)), sequence (P62344 whole entry, looked up): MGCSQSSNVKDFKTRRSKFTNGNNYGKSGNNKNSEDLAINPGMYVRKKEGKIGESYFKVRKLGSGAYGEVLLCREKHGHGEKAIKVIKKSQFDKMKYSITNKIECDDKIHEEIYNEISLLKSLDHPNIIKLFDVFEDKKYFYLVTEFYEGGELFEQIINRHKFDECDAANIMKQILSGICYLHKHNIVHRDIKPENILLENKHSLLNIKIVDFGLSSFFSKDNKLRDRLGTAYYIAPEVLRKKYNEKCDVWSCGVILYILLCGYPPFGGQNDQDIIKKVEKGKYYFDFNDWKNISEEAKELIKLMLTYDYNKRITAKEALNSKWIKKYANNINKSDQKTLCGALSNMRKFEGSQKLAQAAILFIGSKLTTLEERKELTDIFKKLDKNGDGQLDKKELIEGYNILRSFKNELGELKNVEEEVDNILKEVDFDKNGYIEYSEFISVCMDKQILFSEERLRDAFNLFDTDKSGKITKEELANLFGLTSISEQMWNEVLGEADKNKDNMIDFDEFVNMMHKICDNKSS

[6] = molecular target: Plasmodium falciparum protein kinase 6 (PK6, PF3D7_1337100) (UniProt Q8IDW1); test: PfPK6 kinase inhibitors, biochemical, TCAMS library (AID 1159586); conditions: recombinant PfPK6, Kinase-Glo ATP depletion luminescence
Plasmodium falciparum protein kinase 6 (PK6, PF3D7_1337100), sequence (Q8IDW1 1-305): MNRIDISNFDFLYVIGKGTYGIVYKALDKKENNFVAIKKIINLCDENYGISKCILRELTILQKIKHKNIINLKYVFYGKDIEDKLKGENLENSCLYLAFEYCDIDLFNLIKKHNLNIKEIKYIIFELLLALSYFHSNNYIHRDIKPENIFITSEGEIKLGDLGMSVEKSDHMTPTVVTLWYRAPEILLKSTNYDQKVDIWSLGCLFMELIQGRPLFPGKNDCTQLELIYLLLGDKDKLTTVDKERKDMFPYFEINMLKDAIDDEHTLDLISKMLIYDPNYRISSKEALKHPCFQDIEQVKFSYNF

[7] = molecular target: Protein kinase 7 (PK7), Plasmodium falciparum 3D7 (PF3D7_0213400) (UniProt Q7YTF7); test: inhibition of Plasmodium PK7 catalytic activity – biochemical, TCAMS antimalarial set, Kinase-Glo luminescence (AID 1159587); conditions: recombinant PfPK7, Kinase-Glo ATP depletion luminescence
Protein kinase 7 (PK7), Plasmodium falciparum 3D7 (PF3D7_0213400), sequence (Q7YTF7 1-343): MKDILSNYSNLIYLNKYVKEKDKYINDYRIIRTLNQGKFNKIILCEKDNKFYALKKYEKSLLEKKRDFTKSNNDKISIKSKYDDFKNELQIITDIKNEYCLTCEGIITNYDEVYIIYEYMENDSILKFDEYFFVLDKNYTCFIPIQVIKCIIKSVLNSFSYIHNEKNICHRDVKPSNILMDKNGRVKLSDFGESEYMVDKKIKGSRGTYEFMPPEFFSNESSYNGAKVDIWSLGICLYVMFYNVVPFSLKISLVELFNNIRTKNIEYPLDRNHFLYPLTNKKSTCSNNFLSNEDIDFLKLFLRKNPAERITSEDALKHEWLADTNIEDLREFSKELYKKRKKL

[8] = molecular target: Calcium-dependent protein kinase 4 (Plasmodium falciparum (isolate 3D7)) (UniProt Q8IBS5); test: PfCDPK4 kinase inhibitors, biochemical, TCAMS library (AID 1159588; cut-off not given, nearly all actives have IC50 up to about 0.91 µM); conditions: recombinant PfCDPK4, Kinase-Glo ATP depletion luminescence
Calcium-dependent protein kinase 4 (Plasmodium falciparum (isolate 3D7)), sequence (Q8IBS5 whole entry, looked up): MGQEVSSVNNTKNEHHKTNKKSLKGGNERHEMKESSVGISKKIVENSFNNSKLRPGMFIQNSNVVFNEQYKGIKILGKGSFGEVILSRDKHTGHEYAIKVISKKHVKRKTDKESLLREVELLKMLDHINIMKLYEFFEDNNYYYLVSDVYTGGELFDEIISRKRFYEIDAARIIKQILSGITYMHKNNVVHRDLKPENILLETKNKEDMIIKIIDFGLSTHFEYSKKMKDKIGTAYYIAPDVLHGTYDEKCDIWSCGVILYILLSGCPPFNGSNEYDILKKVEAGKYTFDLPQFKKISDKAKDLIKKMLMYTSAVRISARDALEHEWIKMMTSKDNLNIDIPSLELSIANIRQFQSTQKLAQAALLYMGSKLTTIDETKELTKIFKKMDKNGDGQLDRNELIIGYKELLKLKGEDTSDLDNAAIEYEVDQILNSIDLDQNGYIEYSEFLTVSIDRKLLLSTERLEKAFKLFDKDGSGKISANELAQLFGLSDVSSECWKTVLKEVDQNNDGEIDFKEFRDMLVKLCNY

| SMILES | growth inhibition [1] | inhibition [2] | inhibition [3] | growth inhibition [4] | outcome [5] | outcome [6] | outcome [7] | outcome [8] |
| --- | --- | --- | --- | --- | --- | --- | --- | --- |
| CC(C)c1ccc2c(c1)c(SC(C)(C)C)c(CC(C)(C)C#N)n2Cc1ccc(Cl)cc1 | 95% (active) | -3% (inactive) | 8% (inactive) | 96% (active) | inactive | inactive | inactive | inactive |
| O=C(/C=C/c1ccc(Cl)c(Cl)c1)NCCCCN1CCCN(C(=O)Nc2cc(Cl)cc(Cl)c2)CC1 | 1% (inactive) | 21% (inactive) | 2% (inactive) | 97% (active) | inactive | inactive | inactive | inactive |
| CCc1ccc(NC(=O)c2ccc(CN3CCCN(Cc4cccc(Cl)c4)CC3)cc2)cc1 | 2% (inactive) | 50% (active) | 5% (inactive) | 84% (active) | inactive | inactive | inactive | inactive |
| Cc1cnn(-c2cccc(C(=O)NC3CCC(CCN4CCc5ccc(C#N)cc5CC4)CC3)c2)c1 (stereo not drawn) | 48% (inactive) | 24% (inactive) | -9% (inactive) | 94% (active) | inactive | inactive | inactive | inactive |
| N#Cc1ccc2c(c1)CCN(CCC1CCC(NC(=O)/C=C/c3c[nH]c4ccc(F)cc34)CC1)CC2 (stereo not drawn) | 83% (active) | 18% (inactive) | 4% (inactive) | 101% (active) | inactive | inactive | inactive | inactive |
| O=C(Nc1cccc(CN2CCCN(Cc3ccccc3)CC2)c1)c1ccc(-c2ccccc2)cc1 | 8% (inactive) | 45% (inactive) | -1% (inactive) | 85% (active) | inactive | inactive | inactive | inactive |
| CNS(=O)(=O)Cc1ccc(Nc2nccc(Nc3cccc4c3cnn4C(=O)Nc3ccccc3)n2)cc1 | 5% (inactive) | 45% (inactive) | 1% (inactive) | 89% (active) | inactive | inactive | inactive | inactive |
| Cc1cccc(NC(=O)c2cnc(N3CCN(c4ccncc4)CC3)c(Cl)c2)c1 | 54% (active) | 36% (inactive) | -2% (inactive) | 100% (active) | inactive | inactive | inactive | inactive |
| COc1ccc(N2CCN(CCCC/C=C/c3ccc(NC(=O)c4cc(Cl)cc(Cl)c4)cc3)CC2)c(OC)c1 | 39% (inactive) | 20% (inactive) | 5% (inactive) | 99% (active) | inactive | inactive | inactive | inactive |
| COc1ccccc1NC(=O)CSc1nc2cccnc2n1-c1ccccc1OC | 91% (active) | -4% (inactive) | -3% (inactive) | 94% (active) | inactive | inactive | inactive | inactive |
| Fc1ccc(-c2cc(NCCCn3ccnc3)nc(-c3cccnc3)n2)cc1 | 70% (active) | 11% (inactive) | 0% (inactive) | 99% (active) | inactive | inactive | inactive | inactive |
| C[C@H](Cc1ccc(OCCCCCCCOc2ccc(C[C@@H](C)NC[C@H](O)c3cccc(Cl)c3)cc2)cc1)NC[C@H](O)c1cccc(Cl)c1 | 97% (active) | 99% (active) | -6% (inactive) | 99% (active) | inactive | inactive | inactive | inactive |
| c1cc(Nc2nccc(-c3cnn4ncccc34)n2)cc(-c2cnco2)c1 | 83% (active) | 54% (active) | 3% (inactive) | 96% (active) | inactive | inactive | inactive | inactive |
| O=C(CCCCCNC(=O)c1ccc(O)c(-c2ccc(Cl)c(Cl)c2)c1)NCCN1CCCC1 | 2% (inactive) | -6% (inactive) | -2% (inactive) | 90% (active) | inactive | inactive | inactive | inactive |
| COc1cc2nc(NCCc3cccc(Cl)c3)nc(NCc3ccccc3)c2cc1OC | 101% (active) | 97% (active) | 0% (inactive) | 101% (active) | inactive | inactive | inactive | inactive |
| Cc1ccc2c(OCCN3CCC(Cc4ccc5c(c4)NC(=O)CO5)CC3)cc(F)cc2n1 | 21% (inactive) | 24% (inactive) | -2% (inactive) | 89% (active) | inactive | inactive | inactive | inactive |
| O=C(Nc1ccc(Br)cc1)c1cc(Br)ccc1NS(=O)(=O)c1cc(C(F)(F)F)cc(C(F)(F)F)c1 | 67% (active) | 68% (active) | -7% (inactive) | 85% (active) | inactive | inactive | inactive | inactive |
| CN(C)CCCNc1ncnc2c1[nH]c1ccc(F)cc12 | -1% (inactive) | 14% (inactive) | 1% (inactive) | 100% (active) | inactive | inactive | inactive | inactive |

| SMILES | growth inhibition [1] | inhibition [2] | inhibition [3] | growth inhibition [4] | outcome [5] | outcome [6] | outcome [7] | outcome [8] |
| --- | --- | --- | --- | --- | --- | --- | --- | --- |
| CC1(C)N=C(N)N=C(N)N1OCCCOc1c(Cl)cc(Cl)cc1Cl | 97% (active) | 65% (active) | -2% (inactive) | 94% (active) | inactive | inactive | inactive | inactive |
| CCCCCC(C)N=C(Nc1ccc(C#N)cc1O)Nc1cccc(Cl)c1Cl (stereo not drawn) | 98% (active) | 28% (inactive) | -5% (inactive) | 100% (active) | inactive | inactive | inactive | inactive |
| CN1CCN(c2cc3c(cc2Br)CCN3C(=O)Nc2ccc(-c3cnc4ccccc4c3)cc2)CC1 | 79% (active) | 100% (active) | 3% (inactive) | 99% (active) | inactive | inactive | inactive | inactive |
| CN(CCO)Cc1cccc(-c2ccc(NC(=O)c3cccc(C#N)c3)cc2)c1 | 57% (active) | 23% (inactive) | 9% (inactive) | 97% (active) | inactive | inactive | inactive | inactive |
| O=C1NC(c2ccccc2)C2(CCN(CC(O)COc3cccc4ncccc34)CC2)O1 (stereo not drawn) | 95% (active) | 5% (inactive) | -4% (inactive) | 92% (active) | inactive | inactive | inactive | inactive |
| O=C(Nc1nc2cc(S(=O)(=O)NCc3ccc(Cl)c(Cl)c3)ccc2n1CCCN1CCCC1)c1ccc(Cl)cc1 | 16% (inactive) | 57% (active) | -1% (inactive) | 89% (active) | inactive | inactive | inactive | inactive |
| Cc1nc(C(=O)N2CCCC[C@H]2CNC(=O)c2ccc(-c3ccc(N4CCCC4=O)cc3C)cc2)c(-c2ccc(F)cc2)s1 | 94% (active) | 6% (inactive) | 8% (inactive) | 98% (active) | inactive | inactive | inactive | inactive |
| Fc1ccc2nc(-c3ccc(-c4ccc(CN5CCCCC5)cc4)cc3)[nH]c2c1 | 100% (active) | 31% (inactive) | -3% (inactive) | 98% (active) | inactive | inactive | inactive | inactive |
| Cc1[nH]c(C)c(-c2ccc(OCCCc3ccccn3)cc2)c(=O)c1Br | 97% (active) | -8% (inactive) | 5% (inactive) | 98% (active) | inactive | inactive | inactive | inactive |
| CS(=O)(=O)CCNCc1cccc(-c2cc3c(Nc4ccc5c(cnn5Cc5ccccc5)c4)ncnc3s2)c1 | 101% (active) | 36% (inactive) | 2% (inactive) | 101% (active) | inactive | inactive | inactive | inactive |
| COc1ccc(-c2ccc(CNCc3ccccc3)cc2)cc1S(=O)(=O)NCCN1CCCC1 | 76% (active) | 36% (inactive) | -3% (inactive) | 102% (active) | inactive | inactive | inactive | inactive |
| CCn1c(-c2nonc2N)nc2c(-c3cccc(NC(=O)Nc4cccc(OC)c4)c3)ncc(OCCCN)c21 | 69% (active) | 1% (inactive) | 4% (inactive) | 92% (active) | inactive | inactive | inactive | inactive |
| C[C@]12CC3CC(Nc4nc(N5CCOCC5)nc5ccccc45)(C1)C[C@@](C)(C3)C2 | 14% (inactive) | 31% (inactive) | -5% (inactive) | 95% (active) | inactive | inactive | inactive | inactive |
| CS(=O)(=O)c1ccc2c(c1)CCN(CCC1CCC(NC(=O)c3cc4cccc(Br)c4[nH]3)CC1)CC2 (stereo not drawn) | 7% (inactive) | 27% (inactive) | -8% (inactive) | 92% (active) | inactive | inactive | inactive | inactive |
| COc1ccc(NC(=O)[C@H](Cc2ccccc2)Nc2cc(C)nc(NCCc3ccccn3)n2)cc1 | 39% (inactive) | -7% (inactive) | -3% (inactive) | 99% (active) | inactive | inactive | inactive | inactive |
| CCOc1ccc(C(C)NC(=O)c2ccc(OC)c(Br)c2)cc1OCC (stereo not drawn) | 100% (active) | 9% (inactive) | 2% (inactive) | 100% (active) | inactive | inactive | inactive | inactive |
| COc1cccc(-c2ccc(NC(=O)C3CCCN(Cc4cccc(OC)c4O)C3)cc2)c1 (stereo not drawn) | 78% (active) | 13% (inactive) | 1% (inactive) | 98% (active) | inactive | inactive | inactive | inactive |
| COc1ccc2nccc(N3CCC(CCNCc4cc5c(cn4)OCCO5)CC3)c2n1 | 101% (active) | 18% (inactive) | 7% (inactive) | 100% (active) | inactive | inactive | inactive | inactive |
